What all share (test): DAPPL (digital affinity profiling via proximity ligation, sequencing); 10 mM Tris-HCl pH 7.5, 50 mM NaCl, 1 mM DTT, 4% glycerol, room temperature, 30 min; GST-TFs on glutathione beads, 16-mer random dsDNA library, 0.1% formaldehyde crosslink after washing; high values mean tight binding
In one test the target is T1, FEV (Homo sapiens, UniProt Q99581 1-238).
T1 sequence: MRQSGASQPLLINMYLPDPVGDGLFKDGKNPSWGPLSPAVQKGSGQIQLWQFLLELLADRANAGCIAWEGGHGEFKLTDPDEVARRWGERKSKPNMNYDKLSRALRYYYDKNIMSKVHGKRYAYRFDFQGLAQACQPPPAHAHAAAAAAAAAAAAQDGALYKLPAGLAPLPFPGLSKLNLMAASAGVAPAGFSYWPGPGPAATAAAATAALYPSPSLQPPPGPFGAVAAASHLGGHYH
The following applies: protein: recombinant; tags: N-terminal GST; dsDNA, one strand shown. In outline:
(§1)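 Binding signal is each hexamer's read frequency for a factor divided by its frequency in the tag-only sample. The factors were GST-fused human transcription factors from yeast, captured on glutathione beads, DNA-barcoded and pooled with that sample. Pools were incubated with 200 nmole of a random double-stranded 16-mer DNA library in Tris/NaCl/DTT/glycerol buffer at room temperature for 30 min, then washed, crosslinked with 0.1% formaldehyde, proximity-ligated with BsaI/T4 ligase (1 h, 37 °C), PCR-amplified and sequenced on an Illumina NextSeq500.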

The target in the next test is ETV5 (Homo sapiens, UniProt P41161 1-510). The following applies: protein: recombinant; tags: N-terminal GST; dsDNA, one strand shown. In a few lines: as §1
ETV5, sequence (P41161 whole entry): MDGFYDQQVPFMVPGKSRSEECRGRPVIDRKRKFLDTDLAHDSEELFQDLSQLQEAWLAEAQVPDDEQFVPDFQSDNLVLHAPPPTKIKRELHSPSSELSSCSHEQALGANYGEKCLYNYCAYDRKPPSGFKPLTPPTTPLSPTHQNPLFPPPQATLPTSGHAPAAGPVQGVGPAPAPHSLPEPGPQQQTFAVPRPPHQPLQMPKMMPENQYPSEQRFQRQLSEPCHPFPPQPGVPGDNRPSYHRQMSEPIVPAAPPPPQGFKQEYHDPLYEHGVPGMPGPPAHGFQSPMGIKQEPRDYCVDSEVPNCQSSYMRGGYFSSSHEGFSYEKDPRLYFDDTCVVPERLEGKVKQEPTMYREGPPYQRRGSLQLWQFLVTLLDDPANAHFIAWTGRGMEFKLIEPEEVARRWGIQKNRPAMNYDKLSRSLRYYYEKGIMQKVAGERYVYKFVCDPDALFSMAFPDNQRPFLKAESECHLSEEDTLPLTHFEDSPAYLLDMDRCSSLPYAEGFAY
For another test, the target named is HSF1 (Homo sapiens, UniProt Q00613 1-529). The conditions noted are these: protein: recombinant; tags: N-terminal GST; chain copies: 3; dsDNA, one strand shown. In outline:
as §1

For the next test, the target named is T2, SPIC (Homo sapiens, UniProt Q8N5J4 1-248).
T2 sequence: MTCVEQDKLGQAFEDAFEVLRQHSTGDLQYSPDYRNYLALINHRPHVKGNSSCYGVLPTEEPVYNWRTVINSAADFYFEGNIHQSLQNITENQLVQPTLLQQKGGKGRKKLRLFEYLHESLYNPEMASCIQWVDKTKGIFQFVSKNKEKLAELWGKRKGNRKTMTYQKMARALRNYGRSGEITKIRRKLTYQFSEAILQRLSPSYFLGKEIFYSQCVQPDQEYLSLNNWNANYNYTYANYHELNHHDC
The conditions noted are these: protein: recombinant; tags: N-terminal GST; dsDNA, one strand shown. In outline:
as §1

In another test the target is ELF4 (Homo sapiens, UniProt Q99607 1-663). The following applies: protein: recombinant; tags: N-terminal GST; dsDNA, one strand shown. In outline:
as §1

In a further test the target is T3, ELK4 (Homo sapiens, UniProt P28324-2 1-405).
T3 sequence: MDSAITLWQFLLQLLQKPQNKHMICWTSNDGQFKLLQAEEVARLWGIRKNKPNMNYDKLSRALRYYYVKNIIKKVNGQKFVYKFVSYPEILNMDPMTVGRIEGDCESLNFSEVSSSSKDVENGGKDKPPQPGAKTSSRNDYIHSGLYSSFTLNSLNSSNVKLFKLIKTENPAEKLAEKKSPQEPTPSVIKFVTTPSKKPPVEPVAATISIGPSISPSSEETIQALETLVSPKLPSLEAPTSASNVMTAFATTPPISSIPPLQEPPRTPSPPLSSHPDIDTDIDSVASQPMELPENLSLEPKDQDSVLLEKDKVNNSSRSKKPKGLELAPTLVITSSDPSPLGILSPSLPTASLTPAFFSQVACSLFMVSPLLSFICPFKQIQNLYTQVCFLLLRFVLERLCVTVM
The following applies: protein: recombinant; tags: N-terminal GST; dsDNA, one strand shown. In a few lines: as §1

The target in another test is T4, ETV2 (Homo sapiens, UniProt O00321 1-342).
T4 sequence: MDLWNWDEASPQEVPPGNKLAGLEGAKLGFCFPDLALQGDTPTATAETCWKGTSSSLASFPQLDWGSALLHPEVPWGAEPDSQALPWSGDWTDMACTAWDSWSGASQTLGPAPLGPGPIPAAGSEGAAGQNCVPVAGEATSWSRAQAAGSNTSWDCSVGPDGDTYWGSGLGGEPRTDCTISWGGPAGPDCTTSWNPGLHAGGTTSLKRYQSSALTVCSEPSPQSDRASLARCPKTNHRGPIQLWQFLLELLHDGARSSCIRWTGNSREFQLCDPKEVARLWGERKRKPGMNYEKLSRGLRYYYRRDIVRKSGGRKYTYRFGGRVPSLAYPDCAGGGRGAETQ
The conditions noted are these: protein: recombinant; tags: N-terminal GST; dsDNA, one strand shown. In a few lines: as §1

The target in another test is T5, ELF3 (Homo sapiens, UniProt P78545 1-371).
T5 sequence: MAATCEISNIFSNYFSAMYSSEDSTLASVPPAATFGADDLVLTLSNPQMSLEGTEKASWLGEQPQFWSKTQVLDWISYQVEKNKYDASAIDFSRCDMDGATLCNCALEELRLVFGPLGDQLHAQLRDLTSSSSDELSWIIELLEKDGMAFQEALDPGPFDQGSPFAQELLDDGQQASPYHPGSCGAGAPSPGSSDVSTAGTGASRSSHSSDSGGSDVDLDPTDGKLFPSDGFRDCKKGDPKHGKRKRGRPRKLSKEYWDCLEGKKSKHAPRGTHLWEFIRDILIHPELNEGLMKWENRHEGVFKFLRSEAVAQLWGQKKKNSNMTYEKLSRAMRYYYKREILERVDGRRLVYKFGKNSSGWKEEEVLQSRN
The following applies: protein: recombinant; tags: N-terminal GST; dsDNA, one strand shown. In a few lines: as §1

The target in another test is CRX (Homo sapiens, UniProt O43186 1-299). The following applies: protein: recombinant; tags: N-terminal GST; dsDNA, one strand shown. In outline: as §1
CRX, sequence (O43186 whole entry): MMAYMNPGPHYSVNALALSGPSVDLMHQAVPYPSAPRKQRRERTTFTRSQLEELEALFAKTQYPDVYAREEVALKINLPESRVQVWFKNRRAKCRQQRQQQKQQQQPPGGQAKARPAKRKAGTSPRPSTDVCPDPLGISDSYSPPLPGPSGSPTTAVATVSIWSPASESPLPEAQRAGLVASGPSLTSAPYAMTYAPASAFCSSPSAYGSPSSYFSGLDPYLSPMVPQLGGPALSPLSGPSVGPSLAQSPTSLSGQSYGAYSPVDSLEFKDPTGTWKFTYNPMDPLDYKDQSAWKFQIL
In a further test the target is ETV1 (Homo sapiens, UniProt P50549 1-477). The conditions noted are these: protein: recombinant; tags: N-terminal GST; dsDNA, one strand shown. In a few lines:
as §1

For a further test, the target named is T6, ERF (Homo sapiens, UniProt P50548 1-548).
T6 sequence: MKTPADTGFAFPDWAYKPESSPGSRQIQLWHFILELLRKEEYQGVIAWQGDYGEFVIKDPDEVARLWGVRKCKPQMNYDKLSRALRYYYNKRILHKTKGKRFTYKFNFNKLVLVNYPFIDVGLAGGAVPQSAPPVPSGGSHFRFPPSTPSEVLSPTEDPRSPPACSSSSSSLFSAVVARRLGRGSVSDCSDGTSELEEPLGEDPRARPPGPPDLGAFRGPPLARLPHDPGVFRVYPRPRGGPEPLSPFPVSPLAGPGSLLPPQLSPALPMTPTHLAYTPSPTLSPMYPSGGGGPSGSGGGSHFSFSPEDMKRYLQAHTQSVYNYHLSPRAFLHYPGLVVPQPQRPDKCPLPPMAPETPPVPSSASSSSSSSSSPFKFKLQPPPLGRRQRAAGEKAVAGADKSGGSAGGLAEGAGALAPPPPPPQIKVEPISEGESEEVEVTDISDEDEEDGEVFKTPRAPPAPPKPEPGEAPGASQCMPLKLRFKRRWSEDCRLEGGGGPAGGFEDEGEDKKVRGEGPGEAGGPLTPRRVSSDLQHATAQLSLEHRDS
The following applies: protein: recombinant; tags: N-terminal GST; dsDNA, one strand shown. In a few lines: as §1

Another test deals with T7, ETV3L (Homo sapiens, UniProt Q6ZN32 1-361).
T7 sequence: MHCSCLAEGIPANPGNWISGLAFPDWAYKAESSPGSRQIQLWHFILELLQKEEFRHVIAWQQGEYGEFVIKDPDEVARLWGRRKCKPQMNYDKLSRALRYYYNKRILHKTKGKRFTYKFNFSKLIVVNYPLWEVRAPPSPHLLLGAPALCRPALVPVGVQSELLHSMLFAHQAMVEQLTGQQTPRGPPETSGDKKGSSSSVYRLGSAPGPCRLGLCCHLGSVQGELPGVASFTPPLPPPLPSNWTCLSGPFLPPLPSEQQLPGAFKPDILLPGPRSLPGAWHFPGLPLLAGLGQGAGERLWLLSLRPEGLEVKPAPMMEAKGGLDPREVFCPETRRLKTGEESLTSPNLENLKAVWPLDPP
The conditions noted are these: protein: recombinant; tags: N-terminal GST; dsDNA, one strand shown. In outline: as §1

The target in another test is T8, ETS2 (Homo sapiens, UniProt P15036 1-469).
T8 sequence: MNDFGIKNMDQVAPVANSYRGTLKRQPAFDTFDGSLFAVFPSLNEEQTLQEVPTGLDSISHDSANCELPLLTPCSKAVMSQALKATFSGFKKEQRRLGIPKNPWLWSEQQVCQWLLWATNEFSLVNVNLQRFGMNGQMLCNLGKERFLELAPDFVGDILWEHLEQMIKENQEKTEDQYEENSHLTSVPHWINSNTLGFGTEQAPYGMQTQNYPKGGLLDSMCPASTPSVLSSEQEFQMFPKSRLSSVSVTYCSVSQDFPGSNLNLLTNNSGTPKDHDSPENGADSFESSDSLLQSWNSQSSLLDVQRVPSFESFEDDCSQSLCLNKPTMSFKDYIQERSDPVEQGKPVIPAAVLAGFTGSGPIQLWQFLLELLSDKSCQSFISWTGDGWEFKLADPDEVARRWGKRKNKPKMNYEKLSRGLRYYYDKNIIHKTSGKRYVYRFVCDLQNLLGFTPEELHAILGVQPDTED
The conditions noted are these: protein: recombinant; tags: N-terminal GST; dsDNA, one strand shown. In outline:
as §1

Another test deals with T9, SPDEF (Homo sapiens, UniProt O95238 1-335).
T9 sequence: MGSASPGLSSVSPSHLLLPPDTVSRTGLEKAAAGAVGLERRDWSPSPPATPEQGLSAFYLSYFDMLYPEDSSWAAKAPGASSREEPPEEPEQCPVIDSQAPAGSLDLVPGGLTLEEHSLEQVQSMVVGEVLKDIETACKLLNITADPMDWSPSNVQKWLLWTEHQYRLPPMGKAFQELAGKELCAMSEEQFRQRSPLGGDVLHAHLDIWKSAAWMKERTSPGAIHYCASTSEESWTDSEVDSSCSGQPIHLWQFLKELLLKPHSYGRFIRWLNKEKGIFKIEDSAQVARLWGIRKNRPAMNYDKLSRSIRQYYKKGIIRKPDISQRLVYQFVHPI
The conditions noted are these: protein: recombinant; tags: N-terminal GST; dsDNA, one strand shown. In a few lines: as §1

For the next test, the target named is T10, ETV7 (Homo sapiens, UniProt Q9Y603 1-341).
T10 sequence: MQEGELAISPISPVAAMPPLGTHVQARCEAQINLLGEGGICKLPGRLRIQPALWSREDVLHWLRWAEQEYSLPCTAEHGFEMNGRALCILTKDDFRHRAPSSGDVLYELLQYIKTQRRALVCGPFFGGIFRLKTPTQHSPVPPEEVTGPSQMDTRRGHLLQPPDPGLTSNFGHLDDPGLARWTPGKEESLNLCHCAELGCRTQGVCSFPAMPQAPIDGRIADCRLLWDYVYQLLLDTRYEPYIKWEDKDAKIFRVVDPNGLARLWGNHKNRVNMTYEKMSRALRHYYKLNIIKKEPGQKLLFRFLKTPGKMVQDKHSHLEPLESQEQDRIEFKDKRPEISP
The following applies: protein: recombinant; tags: N-terminal GST; dsDNA, one strand shown. In a few lines:
as §1

The target in another test is T11, ELF5 (Homo sapiens, UniProt Q9UKW6-2 1-255).
T11 sequence: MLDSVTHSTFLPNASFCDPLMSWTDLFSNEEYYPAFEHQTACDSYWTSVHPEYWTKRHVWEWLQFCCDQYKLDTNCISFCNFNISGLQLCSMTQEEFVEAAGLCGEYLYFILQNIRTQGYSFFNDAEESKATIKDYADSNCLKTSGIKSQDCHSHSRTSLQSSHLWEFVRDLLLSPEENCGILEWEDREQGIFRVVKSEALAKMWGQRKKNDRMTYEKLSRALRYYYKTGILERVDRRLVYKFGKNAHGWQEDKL
The following applies: protein: recombinant; tags: N-terminal GST; dsDNA, one strand shown. In a few lines:
as §1

In another test the target is T12, ETV3 (Homo sapiens, UniProt P41162-2 1-143).
T12 sequence: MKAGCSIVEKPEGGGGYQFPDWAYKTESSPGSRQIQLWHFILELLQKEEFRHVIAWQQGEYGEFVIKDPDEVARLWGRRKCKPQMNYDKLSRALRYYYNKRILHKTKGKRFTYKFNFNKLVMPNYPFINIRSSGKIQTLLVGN
The conditions noted are these: protein: recombinant; tags: N-terminal GST; dsDNA, one strand shown. In a few lines:
as §1

The target of another test is ETV6 (Homo sapiens, UniProt P41212 1-452). The conditions noted are these: protein: recombinant; tags: N-terminal GST; dsDNA, one strand shown. In outline: as §1
ETV6, sequence (P41212 whole entry): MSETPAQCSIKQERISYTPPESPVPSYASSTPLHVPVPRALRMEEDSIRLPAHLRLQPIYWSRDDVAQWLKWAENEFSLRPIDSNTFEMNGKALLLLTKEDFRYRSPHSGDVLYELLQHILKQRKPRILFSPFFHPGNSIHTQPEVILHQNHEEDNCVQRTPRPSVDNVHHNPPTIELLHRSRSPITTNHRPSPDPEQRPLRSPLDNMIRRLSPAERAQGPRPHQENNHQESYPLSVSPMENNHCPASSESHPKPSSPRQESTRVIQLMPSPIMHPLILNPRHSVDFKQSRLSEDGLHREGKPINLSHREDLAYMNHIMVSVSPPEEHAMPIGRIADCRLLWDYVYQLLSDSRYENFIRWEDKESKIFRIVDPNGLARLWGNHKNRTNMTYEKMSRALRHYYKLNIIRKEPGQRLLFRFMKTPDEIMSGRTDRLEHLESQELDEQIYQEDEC

Binding signal data for one sequence are collected here from publication PMC7862700, “An all-to-all approach to the identification of sequence-specific readers for epigenetic DNA modifications on cytosine”.

ETV1, sequence (P50549 whole entry): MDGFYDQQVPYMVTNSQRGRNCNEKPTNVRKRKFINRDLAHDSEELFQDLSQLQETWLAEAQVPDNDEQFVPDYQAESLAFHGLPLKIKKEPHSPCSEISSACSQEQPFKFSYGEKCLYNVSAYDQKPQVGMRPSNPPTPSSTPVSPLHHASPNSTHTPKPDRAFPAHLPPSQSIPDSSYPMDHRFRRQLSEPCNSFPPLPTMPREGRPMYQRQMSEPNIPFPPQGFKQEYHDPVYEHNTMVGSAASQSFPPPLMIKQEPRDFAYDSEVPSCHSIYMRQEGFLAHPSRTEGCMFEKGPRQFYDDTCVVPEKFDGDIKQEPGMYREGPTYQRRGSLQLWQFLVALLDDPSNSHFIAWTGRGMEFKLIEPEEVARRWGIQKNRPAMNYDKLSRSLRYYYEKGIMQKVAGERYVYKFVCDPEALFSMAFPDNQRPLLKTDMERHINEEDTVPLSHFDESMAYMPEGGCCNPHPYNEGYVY
ELF4, sequence (Q99607 whole entry): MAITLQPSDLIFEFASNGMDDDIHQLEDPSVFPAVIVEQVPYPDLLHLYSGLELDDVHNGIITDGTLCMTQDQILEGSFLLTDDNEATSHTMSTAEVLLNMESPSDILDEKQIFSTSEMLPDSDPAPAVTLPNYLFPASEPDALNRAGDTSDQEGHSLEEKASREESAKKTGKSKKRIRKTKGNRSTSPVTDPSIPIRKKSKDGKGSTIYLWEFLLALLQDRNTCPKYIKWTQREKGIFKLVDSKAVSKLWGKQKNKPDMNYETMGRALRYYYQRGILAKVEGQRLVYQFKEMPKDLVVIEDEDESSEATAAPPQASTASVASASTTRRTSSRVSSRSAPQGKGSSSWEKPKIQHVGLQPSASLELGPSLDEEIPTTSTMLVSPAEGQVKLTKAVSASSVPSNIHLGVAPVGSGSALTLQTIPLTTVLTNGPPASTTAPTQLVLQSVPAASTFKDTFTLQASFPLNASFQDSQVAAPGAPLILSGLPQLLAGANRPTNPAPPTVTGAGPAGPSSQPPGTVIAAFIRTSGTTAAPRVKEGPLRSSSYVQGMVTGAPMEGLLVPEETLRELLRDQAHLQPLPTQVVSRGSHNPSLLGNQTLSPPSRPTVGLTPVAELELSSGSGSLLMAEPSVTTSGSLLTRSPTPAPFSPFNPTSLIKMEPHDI
HSF1, sequence (Q00613 whole entry): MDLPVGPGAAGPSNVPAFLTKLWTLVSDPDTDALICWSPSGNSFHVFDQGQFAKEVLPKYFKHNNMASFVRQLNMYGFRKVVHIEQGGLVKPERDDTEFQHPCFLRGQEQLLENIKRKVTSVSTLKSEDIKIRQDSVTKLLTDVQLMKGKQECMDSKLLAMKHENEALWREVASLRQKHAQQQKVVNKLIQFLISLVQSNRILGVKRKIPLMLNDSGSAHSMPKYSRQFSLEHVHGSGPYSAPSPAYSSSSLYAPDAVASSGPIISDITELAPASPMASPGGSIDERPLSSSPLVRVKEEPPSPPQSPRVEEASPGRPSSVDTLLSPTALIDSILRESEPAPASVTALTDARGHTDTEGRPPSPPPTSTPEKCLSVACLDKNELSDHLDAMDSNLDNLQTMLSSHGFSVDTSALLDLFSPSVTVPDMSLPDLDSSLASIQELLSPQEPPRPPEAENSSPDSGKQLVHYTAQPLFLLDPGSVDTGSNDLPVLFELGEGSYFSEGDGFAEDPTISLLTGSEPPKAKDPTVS

Regarding AATTAC, the binding signal is 1.25 fold enrichment (6-mer frequency, TF over GST control) with FEV; 1.28 fold enrichment (6-mer frequency, TF over GST control) in the test with ETV5; 1.43 fold enrichment (6-mer frequency, TF over GST control) with HSF1; 1.33 fold enrichment (6-mer frequency, TF over GST control) in the test with SPIC; 1.24 fold enrichment (6-mer frequency, TF over GST control) in the test with ELF4; 1.27 fold enrichment (6-mer frequency, TF over GST control) with ELK4. Moreover, the binding signal is 1.38 fold enrichment (6-mer frequency, TF over GST control) with ETV2; 1.36 fold enrichment (6-mer frequency, TF over GST control) in the test with ELF3; 1.74 fold enrichment (6-mer frequency, TF over GST control) with CRX; 1.34 fold enrichment (6-mer frequency, TF over GST control) in the test with ETV1; 1.35 fold enrichment (6-mer frequency, TF over GST control) with ERF; 1.25 fold enrichment (6-mer frequency, TF over GST control) with ETV3L. Moreover, the binding signal with ETS2 was 1.36 fold enrichment (6-mer frequency, TF over GST control); with SPDEF it was 1.24 fold enrichment (6-mer frequency, TF over GST control); with ETV7, 1.36 fold enrichment (6-mer frequency, TF over GST control); with ELF5 it was 1.33 fold enrichment (6-mer frequency, TF over GST control); in the test with ETV3, 1.26 fold enrichment (6-mer frequency, TF over GST control); with ETV6 it was 1.38 fold enrichment (6-mer frequency, TF over GST control).
